Measured values reported in PubChem BioAssay AID1159580 (chemical genetic matrix, 2015).
The whole screen tested about 5,500 compounds, of which about 2,000 (36%) were called active. Another 18% or so got no clear call; they are omitted. Cut-off read from the data, not from the text of the source: active = normalized growth mostly below about 0.91 (no sharp cut-off); inconclusive = no clear call, values can overlap the other calls; inactive = mostly above about 0.92. This is one part of the list.

Assay: chemical genetic growth profiling, strain panel (AID 1159580);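 note: tested at 20 µM; growth read once vehicle control cultures reached saturation at 30 °C; 1 = growth at the plate median or of vehicle wells; lower values mean less growth of the strain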
Conditions: S. cerevisiae deletion strains, growth OD
[1] = locus YAR019C, strain CDC15, active compounds read low
[2] = locus YBL105C, strain PKC1, active compounds read low
[3] = locus YBR135W, strain CKS1, active compounds read low
[4] = locus YBR136W, strain MEC1, active compounds read low
[5] = locus YBR160W, strain CDC28, active compounds read low
[6] = locus YDL017W, strain CDC7, active compounds read low
[7] = locus YDL028C, strain MPS1, active compounds read low
[8] = locus YDL101C, strain DUN1, active compounds read low
[9] = locus YDL108W, strain KIN28, active compounds read low
[10] = locus YDL132W, strain cdc53, active compounds read low
[11] = locus YDL214C, strain PRR2, active compounds read low
[12] = locus YDR052C, strain DBF4, active compounds read low
[13] = locus YDR054C, strain cdc34, active compounds read low
[14] = locus YDR226W, strain ADK1, active compounds read low
[15] = locus YDR477W, strain SNF1, active compounds read low
[16] = locus YER123W, strain YCK3, active compounds read low
[17] = locus YER133W, strain GLC7, active compounds read low
[18] = locus YFL009W, strain cdc4, active compounds read low
[19] = locus YFL029C, strain CAK1, active compounds read low
[20] = locus YFR003C, strain YPI1, active compounds read low
[21] = locus YFR019W, strain FAB1, active compounds read low
[22] = locus YFR028C, strain CDC14, active compounds read low
[23] = locus YGR040W, strain KSS1, active compounds read low
[24] = locus YGR052W, strain FMP48, active compounds read low
[25] = locus YGR092W, strain DBF2, active compounds read low
[26] = locus YHR030C, strain SLT2, active compounds read low
[27] = locus YHR079C, strain IRE1, active compounds read low
[28] = locus YHR082C, strain KSP1, active compounds read low
[29] = locus YHR205W, strain SCH9, active compounds read low
[30] = locus YIL147C, strain SLN1, active compounds read low
[31] = locus YJL095W, strain BCK1, active compounds read low
[32] = locus YJL128C, strain PBS2, active compounds read low
[33] = locus YJL157C, strain FAR1, active compounds read low
[34] = locus YJR016C, strain ILV3, active compounds read low
[35] = locus YJR066W, strain TOR1 (second series), active compounds read low
[36] = locus YJR066W, strain TOR1, active compounds read low
[37] = locus YKL048C, strain ELM1, active compounds read low
[38] = locus YKL067W, strain YNK1, active compounds read low
[39] = locus YKL101W, strain HSL1, active compounds read low
[40] = locus YKL193C, strain SDS22, active compounds read low
[41] = locus YKL203C, strain TOR2, active compounds read low
[42] = locus YLR113W, strain HOG1, active compounds read low
[43] = locus YLR133W, strain CKI1, active compounds read low
[44] = locus YLR403W, strain SFP1, active compounds read low
[45] = locus YML070W, strain DAK1, active compounds read low
[46] = locus YMR001C, strain CDC5, active compounds read low
[47] = locus YMR205C, strain PFK2 (second series), active compounds read low
[48] = locus YMR277W, strain FCP1, active compounds read low
[49] = locus YNL006W, strain LST8, active compounds read low
[50] = locus YNL020C, strain ARK1, active compounds read low
[51] = locus YNL161W, strain CBK1, active compounds read low
[52] = locus YNL183C, strain NPR1, active compounds read low
[53] = locus YNL207W, strain RIO2, active compounds read low
[54] = locus YNL222W, strain SSU72, active compounds read low
[55] = locus YNL307C, strain MCK1 (second series), active compounds read low
[56] = locus YOL078W, strain AVO1, active compounds read low
[57] = locus YOL136C, strain PFK27, active compounds read low
[58] = locus YOR061W, strain CKA2, active compounds read low
[59] = locus YOR119C, strain RIO1, active compounds read low
[60] = locus YOR231W, strain MKK1, active compounds read low
[61] = locus YOR329C, strain SCD5, active compounds read low
[62] = locus YPL031C, strain PHO85, active compounds read low
[63] = locus YPL153C, strain RAD53, active compounds read low
[64] = locus YPL204W, strain HRR25, active compounds read low
[65] = locus YPL209C, strain IPL1, active compounds read low
[66] = locus YPL256C, strain CLN2, active compounds read low
[67] = locus YPR025C, strain CCL1, active compounds read low
[68] = locus YPR106W, strain ISR1, active compounds read low
[69] = locus YPR111W, strain DBF20, active compounds read low
[70] = strain NNK1, active compounds read low
[71] = strain TSCII, active compounds read low

Measured: normalized growth

O=C(NNc1ccccc1F)c1ccno1
inactive: [1] 0.981 | [2] 0.97 | [3] 0.976 | [4] 0.98 | [5] 0.977 | [6] 0.987 | [7] 0.981 | [8] 0.979 | [9] 0.983 | [10] 0.973 | [11] 0.942 | [12] 0.979 | [13] 0.975 | [14] 0.983 | [15] 0.948 | [16] 0.869 | [17] 0.957 | [18] 0.986 | [19] 0.979 | [20] 0.982 | [21] 0.92 | [22] 0.982 | [23] 0.915 | [24] 1.01 | [25] 0.904 | [26] 0.959 | [27] 0.952 | [28] 0.998 | [29] 0.934 | [30] 0.983 | [31] 0.937 | [32] 0.972 | [33] 0.929 | [34] 0.979 | [35] 0.886 | [36] 1.01 | [37] 0.937 | [38] 0.943 | [39] 0.905 | [40] 0.978 | [41] 1.01 | [42] 0.863 | [43] 0.93 | [44] 0.934 | [45] 0.906 | [46] 0.979 | [47] 0.95 | [48] 0.986 | [49] 0.993 | [50] 0.929 | [51] 0.979 | [52] 0.937 | [53] 0.984 | [54] 0.976 | [55] 0.924 | [56] 0.98 | [57] 0.909 | [58] 0.884 | [59] 0.996 | [60] 0.888 | [61] 0.985 | [62] 0.964 | [63] 0.909 | [64] 0.937 | [65] 0.976 | [66] 0.914 | [67] 0.978 | [68] 0.968 | [69] 0.961 | [70] 0.983 | [71] 0.977

Cc1nnsc1C(=O)Nc1cc(C(F)(F)F)cc(C(F)(F)F)c1
inactive: [1] 0.956 | [2] 0.957 | [3] 0.953 | [4] 0.958 | [5] 0.962 | [6] 0.958 | [7] 0.959 | [8] 0.964 | [9] 0.958 | [10] 0.95 | [11] 0.987 | [12] 0.966 | [13] 0.951 | [14] 0.955 | [15] 0.995 | [16] 1 | [17] 1.01 | [18] 0.948 | [19] 0.958 | [20] 0.955 | [21] 0.987 | [22] 0.964 | [23] 1 | [24] 1.02 | [25] 0.974 | [26] 1 | [27] 0.908 | [28] 1.07 | [29] 0.846 | [30] 0.957 | [31] 0.946 | [32] 0.957 | [33] 1.01 | [34] 0.956 | [35] 0.976 | [36] 1.1 | [37] 0.993 | [38] 0.977 | [39] 0.961 | [40] 0.947 | [41] 1.06 | [42] 0.961 | [43] 0.991 | [44] 0.941 | [45] 0.997 | [46] 0.962 | [47] 0.984 | [48] 0.951 | [49] 0.964 | [50] 0.985 | [51] 0.957 | [52] 1.05 | [53] 0.954 | [54] 0.961 | [55] 0.992 | [56] 0.951 | [57] 0.985 | [58] 0.996 | [59] 1.05 | [60] 1.03 | [61] 0.966 | [62] 1 | [63] 0.989 | [64] 0.99 | [65] 0.961 | [66] 0.864 | [67] 0.967 | [68] 0.948 | [69] 0.943 | [70] 0.925 | [71] 0.954

Cc1cc(C(=O)NNc2ccc(F)cc2F)no1
inactive: [1] 0.972 | [2] 0.967 | [3] 0.971 | [4] 0.969 | [5] 0.964 | [6] 0.972 | [7] 0.977 | [8] 0.959 | [9] 0.973 | [10] 0.984 | [11] 0.938 | [12] 0.963 | [13] 0.952 | [14] 0.963 | [15] 0.95 | [16] 0.822 | [17] 0.957 | [18] 0.974 | [19] 0.956 | [20] 0.974 | [21] 0.899 | [22] 0.961 | [23] 0.93 | [24] 0.995 | [25] 0.861 | [26] 0.923 | [27] 0.948 | [28] 1.01 | [29] 0.962 | [30] 0.971 | [31] 0.955 | [32] 0.965 | [33] 0.931 | [34] 0.974 | [35] 0.879 | [36] 0.998 | [37] 0.95 | [38] 0.953 | [39] 0.955 | [40] 0.976 | [41] 1.01 | [42] 0.932 | [43] 0.93 | [44] 0.934 | [45] 0.912 | [46] 0.969 | [47] 0.972 | [48] 0.975 | [49] 0.988 | [50] 0.953 | [51] 0.963 | [52] 0.979 | [53] 0.962 | [54] 0.959 | [55] 0.908 | [56] 0.967 | [57] 0.937 | [58] 0.822 | [59] 1.01 | [60] 0.921 | [61] 0.967 | [62] 0.939 | [63] 0.923 | [64] 0.925 | [65] 0.96 | [66] 0.934 | [67] 0.968 | [68] 0.962 | [69] 0.963 | [70] 0.979 | [71] 0.964

Cc1nnsc1C(=O)NNc1ccc(F)cc1F
active: [16] 0.459 | [21] 0.584 | [26] 0.831 | [42] 0.683 | [66] 0.602
inactive: [1] 0.951 | [2] 0.951 | [3] 0.956 | [4] 0.961 | [5] 0.956 | [6] 0.949 | [7] 0.97 | [8] 0.956 | [9] 0.965 | [10] 0.955 | [11] 0.706 | [12] 0.954 | [13] 0.929 | [14] 0.953 | [15] 0.711 | [17] 0.827 | [18] 0.965 | [19] 0.941 | [20] 0.968 | [22] 0.952 | [23] 0.789 | [24] 0.646 | [25] 0.636 | [27] 0.925 | [28] 0.85 | [29] 0.924 | [30] 0.967 | [31] 0.544 | [32] 0.938 | [33] 0.804 | [34] 0.962 | [35] 0.683 | [36] 0.791 | [37] 0.952 | [38] 0.819 | [39] 0.917 | [40] 0.96 | [41] 0.928 | [43] 0.812 | [44] 0.883 | [45] 0.696 | [46] 0.949 | [47] 0.906 | [48] 0.959 | [49] 0.975 | [50] 0.92 | [51] 0.945 | [52] 0.837 | [53] 0.961 | [54] 0.954 | [55] 0.678 | [56] 0.955 | [57] 0.808 | [59] 0.911 | [60] 0.908 | [61] 0.958 | [62] 0.858 | [63] 0.832 | [64] 0.917 | [65] 0.943 | [67] 0.957 | [68] 0.963 | [69] 0.966 | [70] 0.977 | [71] 0.947
